Data on 14 compounds can be found in PubChem BioAssay (NCI).

Compounds without any hit were thinned out: in the full panel of roughly 83,000, 20% have a hit.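 Method: cells in 96-well plates; compound added at one concentration; 48 h incubation; percent growth measured; values under 10 scored active.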 A number with no mark means an inactive call. The source made the active and inactive calls.

Assay in all cases: NCI-60 one-dose screen, 48 h (100 = growth as untreated, 0 = no growth, -100 = all killed)
The subject of one experiment is NCI-H23 lung. The note with it: 10 µM unless noted.
The next experiment deals with NCI-H226 lung. The settings on record: 10 µM unless noted.
The next experiment relates to NCI-H322M lung. The note with it: 10 µM unless noted.
For a further experiment, the system named is HOP-62 NSCLC. The note with it: 10 µM unless noted.
The subject of a further experiment is NCI-H460 lung. The settings on record: 10 µM unless noted.
A further experiment concerns HOP-92 NSCLC. The note with it: 10 µM.
The next experiment has as its system A549/ATCC NSCLC. The note with it: 10 µM unless noted.
The next experiment deals with 786-0 renal. The settings on record: 10 µM unless noted.
The next experiment has as its system COLO 205 colon. The settings on record: 10 µM unless noted.

Take `O=C1[C@H]2Cc3c([nH]c4ccccc34)[C@@H](c3ccc(Br)cc3)N2C(=O)CN1C1CCN(CC2CCCCC2)CC1`: the growth was -81.3% (active) with NCI-H23 lung; -3.54% (active) with NCI-H226 lung; 16.2% with NCI-H322M lung; 10.8% with HOP-62 NSCLC; -85.7% (active) with NCI-H460 lung; -59.4% (active) with HOP-92 NSCLC. Also, the results for the growth in the experiment on A549/ATCC NSCLC, with 786-0 renal and in the experiment with COLO 205 colon were -77.3% (active), -94.6% (active) and -90.6% (active), respectively.

As to `CCCn1cnc2c(c1=N)C(c1ccc(F)cc1)c1sc3c(CC)cccc3c1O2` (stereo unspecified), the growth with NCI-H23 lung is 12.4%; with NCI-H226 lung, -2.38% (active); in the experiment with NCI-H322M lung it was 52%; with HOP-62 NSCLC, 28.2%; in the experiment on NCI-H460 lung, 2.7% (active); with HOP-92 NSCLC it was 34.2%. Besides, the growth is 17% in the experiment on A549/ATCC NSCLC, 5.1% (active) in the experiment on 786-0 renal and -51.5% (active) in the experiment on COLO 205 colon.

Consider `CC(=O)C1=C(C)NC(NNC(N)=S)=NC1c1ccccc1` (stereo unspecified), for which the growth was 92.8% in the experiment on NCI-H23 lung; 99.7% in the experiment on NCI-H226 lung; 101% with NCI-H322M lung; 71.8% with HOP-62 NSCLC; 104% in the experiment with NCI-H460 lung; 78.4% in the experiment on HOP-92 NSCLC. For the same compound, the growth with A549/ATCC NSCLC was 87.9%; in the experiment on 786-0 renal, 83%; with COLO 205 colon, 106%.

As to `C=CC(=O)N1CCC=C(c2cc3c(N[C@H](C)c4ccccc4)ncnc3[nH]2)C1`, the growth in the experiment on NCI-H23 lung was 83.3%; in the experiment with NCI-H226 lung, 58.5%; in the experiment on NCI-H322M lung it was 31%; in the experiment with HOP-62 NSCLC, 58.5%; in the experiment with NCI-H460 lung, 98%; in the experiment with HOP-92 NSCLC, 38%. Also, the growth with A549/ATCC NSCLC was 52.1%; with 786-0 renal it was 43.6%; with COLO 205 colon, 96%.

For the compound `COc1ccc(/C(N)=N/C(N)=N/c2nc3ccccc3s2)cc1`, the growth in the experiment on NCI-H23 lung was 67.8%; in the experiment with NCI-H226 lung it was 77.8%; in the experiment on NCI-H322M lung, 98.4%; in the experiment on HOP-62 NSCLC, 24.5%; with NCI-H460 lung it was 82.5%; with HOP-92 NSCLC it was 85.5%. Besides, the values for the growth in the experiment with A549/ATCC NSCLC, in the experiment on 786-0 renal and in the experiment on COLO 205 colon were 33.1%, 79% and 103%, respectively.

As for `Nc1nc(Nc2ccccc2SSc2ccccc2Nc2nc(N)nc(-c3ccc4ccccc4c3)n2)nc(-c2ccc3ccccc3c2)n1`, the growth is 49.9% in the experiment with NCI-H23 lung; 59% in the experiment with NCI-H226 lung; 91.7% with NCI-H322M lung; 28.8% in the experiment with HOP-62 NSCLC; 61.1% in the experiment on NCI-H460 lung; 92.4% in the experiment with HOP-92 NSCLC. Moreover, the growth in the experiment on A549/ATCC NSCLC was 2.94% (active); in the experiment on 786-0 renal it was 82.6%; in the experiment on COLO 205 colon, 106%.

Consider `COc1cc(-c2nn(C(C)(C)C)cc2-c2ccnc(NCCCNS(=O)(=O)c3cccc(F)c3)n2)ccc1Cl`, for which the growth with NCI-H23 lung was 77.7%; in the experiment with NCI-H226 lung, 69.4%; with NCI-H322M lung, 85.3%; in the experiment on HOP-62 NSCLC it was 65.4%; in the experiment with NCI-H460 lung, 77.2%; with HOP-92 NSCLC it was 54.9%. For the same compound, the results for the growth with A549/ATCC NSCLC, with 786-0 renal and in the experiment on COLO 205 colon were 50.7%, 69.7% and 91.5%, respectively.

For `NC(=O)c1cccc(-n2ccc3cc(NC(=O)Nc4ccc(N5CCOCC5)c(C(F)(F)F)c4)ccc32)n1`, the growth with NCI-H23 lung is 12.3%; in the experiment on NCI-H226 lung, -3.89% (active); in the experiment on NCI-H322M lung it was 15.8%; in the experiment with HOP-62 NSCLC, 1.56% (active); with NCI-H460 lung, 0.481% (active); in the experiment on HOP-92 NSCLC, -16.5% (active). In addition, the values for the growth in the experiment on A549/ATCC NSCLC, in the experiment on 786-0 renal and in the experiment with COLO 205 colon were 10.5%, -41.8% (active) and -48.3% (active), respectively.

For `C[C@@H](Nc1ncnc2ccc(-c3cnc(Cl)c(NS(C)(=O)=O)c3)cc12)c1ccccc1`, the growth was 55.7% in the experiment on NCI-H23 lung; 64.6% in the experiment with NCI-H226 lung; 68.2% in the experiment on NCI-H322M lung; 36.8% with HOP-62 NSCLC; 60.5% in the experiment with NCI-H460 lung; -1.13% (active) with HOP-92 NSCLC. Besides, the results for the growth with A549/ATCC NSCLC, in the experiment with 786-0 renal and with COLO 205 colon were 54.2%, 45.4% and 80.2%, respectively.

Regarding `O=C(Nc1ccc2c(ccn2Cc2ccccn2)c1)c1ccnnc1`, the growth in the experiment on NCI-H23 lung is 94.6%; in the experiment on NCI-H226 lung, 87.3%; in the experiment with NCI-H322M lung it was 98.5%; in the experiment on HOP-62 NSCLC, 76.4%; in the experiment on NCI-H460 lung, 104%; in the experiment with HOP-92 NSCLC, 87.6%. In addition, the growth is 91.4% with A549/ATCC NSCLC, 86% with 786-0 renal and 110% in the experiment on COLO 205 colon.

For the compound `Cc1nc2ncc(-c3ccc4ncnc(NCc5ccccc5)c4c3)cc2[nH]1`, the growth with NCI-H23 lung is 67.6%; in the experiment with NCI-H226 lung, 64.6%; with NCI-H322M lung, 65.7%; with HOP-62 NSCLC it was 38.9%; in the experiment with NCI-H460 lung, 89.2%; with HOP-92 NSCLC, 17.4%. The growth was 77.5% in the experiment with A549/ATCC NSCLC, 48.3% in the experiment on 786-0 renal and 84.4% in the experiment with COLO 205 colon.

As to `COc1cc(-c2nn(C(C)(C)C)cc2-c2ccnc(NCCCNS(=O)(=O)c3ccccc3)n2)ccc1Cl`, the growth in the experiment on NCI-H23 lung is 74.4%; in the experiment on NCI-H226 lung, 66%; in the experiment with NCI-H322M lung, 87.2%; with HOP-62 NSCLC, 72.8%; in the experiment on NCI-H460 lung, 71.1%; in the experiment with HOP-92 NSCLC, 71.9%. Also, the growth with A549/ATCC NSCLC was 51.4%; in the experiment on 786-0 renal, 77.7%; with COLO 205 colon, 101%.

For `CC1(C)[C@@H](O)CC[C@]2(C)[C@H]3CC[C@@H]4[C@H]5[C@H](C(=O)/C=C\c6ccc([N+](=O)[O-])cc6)CC[C@]5(O)CC[C@@]4(C)[C@]3(C)CC[C@@H]12`, the growth was 50.2% in the experiment on NCI-H23 lung; -2.45% (active) in the experiment on NCI-H226 lung; 90.8% in the experiment on NCI-H322M lung; 86.9% in the experiment on HOP-62 NSCLC; 51.8% with NCI-H460 lung; 82.7% in the experiment with HOP-92 NSCLC. For the same compound, the growth is 61.8% with A549/ATCC NSCLC, 56.8% with 786-0 renal and 106% with COLO 205 colon.

For `C/C(=N\O)[C@H]1C[C@]23CC[C@]4(C)[C@H](CC[C@@H]5[C@@]6(C)CC/C(=N/O)C(C)(C)[C@@H]6CC[C@]54C)[C@H]2[C@H](C)C1(C)OC3`, the growth with NCI-H23 lung was 96.5%; with NCI-H226 lung it was 91.9%; in the experiment on NCI-H322M lung it was 114%; in the experiment on HOP-62 NSCLC it was 88.5%; in the experiment on NCI-H460 lung it was 106%; in the experiment on HOP-92 NSCLC, 106%. For the same compound, the growth in the experiment on A549/ATCC NSCLC was 94.7%; with 786-0 renal, 92.1%; in the experiment on COLO 205 colon it was 116%.
